In the library only some 3.5% were active in any assay of this set; here they are far more common.
TEAD-YAP block: TEAD-YAP interaction inhibition, primary screen, TEAD-YAP interaction inhibitor project, luminescence, HEK-TIYL cells | TEAD-Gal4/YAP UAS-luciferase luminescence | inhibition, % at 9.12 µM | actives 1.4% (n = 640,000) | AID 1259422, 2018; in the data active = inhibition above about 32%
MITF primary: MITF inhibitors, primary screen, biochemical, AlphaScreen, human; Microphthalmia-associated transcription factor (Homo sapiens), O75030; AlphaScreen MITF homodimerization, bead proximity signal; inhibition, % at 2.6 µM; actives 0.91% (n = 650,000); in the data active = inhibition above about 50%
FBW7 act: FBW7 E3 ligase activators, primary screen, biochemical, AlphaScreen, human; F-box/WD repeat-containing protein 7 (Homo sapiens), Q969H0; AlphaScreen FBW7–phospho-cyclin E peptide binding, activator screen; normalized activity (activation), % at 26.1 µM; actives 0.13% (n = 650,000); in the data active = normalized activity above about 1.9%;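 also: purified mutant Fbw7 with reduced substrate affinity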
GPR151 ag: activators of human GPR151, primary screen, cell-based, PathHunter beta-arrestin, luminescence. PathHunter beta-arrestin GPR151 cells. activation, % at 11.2 µM. actives 1% (n = 650,000); in the data active = activation above about 4.9%
Target sequence (Q8TDV0 whole entry, looked up): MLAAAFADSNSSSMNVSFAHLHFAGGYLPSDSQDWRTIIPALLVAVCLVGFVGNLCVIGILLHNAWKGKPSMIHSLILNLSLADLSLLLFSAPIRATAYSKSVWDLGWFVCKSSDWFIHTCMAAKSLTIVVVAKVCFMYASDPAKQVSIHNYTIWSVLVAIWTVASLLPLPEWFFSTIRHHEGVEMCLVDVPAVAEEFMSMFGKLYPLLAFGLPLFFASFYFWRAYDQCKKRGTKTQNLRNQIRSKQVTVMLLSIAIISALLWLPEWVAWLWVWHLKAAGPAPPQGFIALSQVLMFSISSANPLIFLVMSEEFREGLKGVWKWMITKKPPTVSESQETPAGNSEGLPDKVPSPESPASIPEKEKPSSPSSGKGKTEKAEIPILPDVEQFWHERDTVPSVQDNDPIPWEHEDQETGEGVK
MITF inh conf: MITF inhibitors, retest of hits, confirmation, biochemical, AlphaScreen, triplicate | shares compounds with MITF primary | inhibition, % at 2.6 µM | AlphaScreen MITF homodimerization, biotin/His-MITF beads | actives 16% (n = 4,700);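 active = inhibition above a cutoff derived from the DMSO control wells, cut at about 28% in these data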;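 also: inhibitors lower the bead chemiluminescence by keeping MITF from dimerizing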
AS interf DR: AlphaScreen optical interference compounds, dose response, counter-screen, biochemical, HTS; actives 6% (n = 480); shares compounds with MITF primary; IC50, µM; AlphaScreen optical interference counterscreen, cell-free; call rule not given here
AlphaScreen intf2: AlphaScreen optical interference compounds, counter-screen for MITF inhibitor project, biochemical, triplicate; shares compounds with MITF primary; LysRS AlphaScreen counterscreen, signal interference; inhibition, % at 2.6 µM; actives 7.6% (n = 4,700);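 active = inhibition above a cutoff derived from the DMSO control wells, cut at about 30% in these data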
Numbers stand for hits; 0 = inactive; - = no result given.

SMILES | TEAD-YAP block | MITF primary | FBW7 act | GPR151 ag | MITF inh conf | AlphaScreen intf2 | others
CCN1CCN(CCCOc2ccc(CCC(C)=O)cc2)CC1 | 0 | 56 | 0 | 0 | 0 | 0
Cc1cc(C)c2cc(C#N)c(N3CCCN(C(=O)CCC(=O)O)CC3)nc2c1 | 0 | 0 | 0 | 0 | - | -
COc1ccc(-c2c(C)nn3c(N(C)CCO)c4c(nc23)CCCC4)cc1 | 0 | 0 | 0 | 0 | - | -
CC(C)c1ccccc1OCC(O)CNC1CCN(Cc2ccccc2)C1 (centres undefined) | 0 | 69.4 | 0 | 0 | 0 | 0
CCc1ccccc1OCCN1CCN(CC)CC1 | 0 | 76.9 | 0 | 0 | 0 | 0
Cc1cccc(NC(=O)CN(c2ccc(I)cc2)S(C)(=O)=O)c1 | 0 | 71.2 | 0 | 0 | 0 | 0
Cc1occc1-c1nnc(SCC(=O)NC2CCCCC2C)n1CC1CCCO1 (centres undefined) | 0 | 0 | 0 | 0 | - | -
CCSc1nc(N)c(C#N)c(CC)c1C#N | 0 | 0 | 0 | 0 | - | -
CCn1cc(CN2CCN3C(=O)[C@H](CCCCN)NC(=O)[C@H]3C2)c(C)n1 | 0 | 0 | 0 | 0 | - | -
CCc1ccc(CN2CCN(C3CCCC(C)C3)CC2)cc1 (centres undefined) | 0 | 64.2 | 0 | 0 | 0 | 0
COc1ccc2c(c1)CC(C(=O)Nc1ccc(-c3cn[nH]c3)cc1OCCCO)CO2 (centres undefined) | 0 | 0 | 0 | 0 | - | -
Clc1ccc(CN2CCN(Cc3ccco3)CC2)cc1 | 0 | 86 | 0 | 0 | 0 | 0
O=C(OC1CCCC1=O)c1ccc(N2CCCC2=O)cc1 (centres undefined) | 0 | 62 | 0 | 0 | 44 | 0 | AS interf DR=0
COc1cccc(C(=O)N2CCN(Cc3ccc(Br)cc3)CC2)c1 | 0 | 61 | 0 | 0 | 0 | 0
COC1(OC)N=C(N)C2(C#N)C(c3ccc(NC(C)=O)cc3)C12C#N (centres undefined) | 0 | 51.4 | 0 | 0 | 0 | 0
COc1cc(N2CCOCC2)ccc1Nc1cc(NC(C)(C)c2ccccc2)c(C(F)(F)F)cn1 | 0 | 58 | 0 | 0 | 44 | 0 | AS interf DR=0
O=C(CC1S/C(=N/N=C2\CSC(=O)N2)NC1=O)Nc1ccccc1 (centres undefined) | 0 | 64.9 | 0 | 0 | 65.8 | 100.3
O=C(Nc1ccc(F)cc1)C1CC(=O)N(Cc2ccc3c(c2)OCO3)C(=Nc2cccc(C(F)(F)F)c2)S1 (centres undefined) | 0 | 0 | 0 | 0 | - | -
CC(=O)c1ccc(NC(=O)COc2cc(C)ccc2C(C)C)cc1 | 0 | 0 | 0 | 0 | - | -
Cc1cc(NC(=O)COC(=O)c2ccc(NC(N)=O)cc2)ccc1Br | 0 | 52 | 0 | 0 | 0 | 0
COc1cc(CN2CCN(Cc3cccc(Cl)c3)CC2)cc(OC)c1OC | 0 | 69 | 0 | 0 | 0 | 0
COc1ccc2c(c1)C(C)=CC(C)(C)N2C(N)=S | 0 | 71.5 | 0 | 0 | 64.9 | 53.7
CCN1CCN(CC(=O)c2ccco2)CC1 | 0 | 70 | 0 | 0 | 0 | 0
COc1cc(C2CC(=O)c3c(ccc4ccccc34)N2)ccc1OCc1ccccc1 (centres undefined) | 0 | 0 | 0 | 0 | - | -
Cc1c(NC(=S)NCCc2ccccc2)c(=O)n(-c2ccccc2)n1C | 0 | 0 | 0 | 0 | - | -
SMILES | TEAD-YAP block | MITF primary | FBW7 act | GPR151 ag | MITF inh conf | AlphaScreen intf2 | others
Cc1cc(F)ccc1NC(=O)CCNS(=O)(=O)c1ccc(Cl)c([N+](=O)[O-])c1 | 0 | 0 | 0 | 0 | - | -
O=C(Nc1cccc(Cl)c1)c1ccc(F)c(S(=O)(=O)NCCc2ccccc2)c1 | 0 | 0 | 0 | 0 | - | -
CCN(CC)Cc1ccc(O)c2ncccc12 | 51 | 93 | 0 | 0 | 102 | 100
CC(=O)N1N=C(c2ccc(Cl)cc2)OC1c1ccc2c(c1)OCO2 (centres undefined) | 0 | 0 | 0 | 0 | - | -
CC(=O)Nc1ccccc1NC(=O)C/C(C)=N/NC(=O)c1ccoc1C | 0 | 0 | 0 | 0 | - | -
CCCC(=O)N1CCN(c2cccc3c2C(=O)N(Cc2cnn(C)c2C)C3=O)CC1 | 0 | 97 | 0 | 0 | 0 | 0
COc1ccc(Br)cc1CN1CCN(C(=O)c2cccc(Cl)c2)CC1 | 0 | 53 | 0 | 0 | 0 | 0
CCOc1ccc(-c2nc3s/c(=C\c4ccc(OC(C)=O)c(OC)c4)c(=O)n3n2)cc1 | 0 | 0 | 0 | 0 | - | -
CCOC(=O)CNS(=O)(=O)c1ccc2[nH]cc(C(=O)O)c(=O)c2c1 | 0 | 52.4 | 0 | 0 | 0 | 0
O=C(CN1CCN(Cc2ccccc2)CC1)Nc1ccc(C(=O)N2CCCCC2)cc1 | 0 | 65 | 0 | 0 | 0 | 0
C=CCc1cc(C)ccc1OCCCN1CCCC1 | 0 | 54.8 | 0 | 0 | 0 | 0

High-throughput results: PubChem, The Scripps Research Institute Molecular Screening Center
